Laboratory results from PubChem BioAssay AID1851 (National Center for Advancing Translational Sciences (NCATS), 2009).
About 5,800 (36%) of roughly 16,000 compounds were called active. Not shown: some 23% with an inconclusive outcome. This is one part of the list. Unmarked numbers belong to inactive results. The call rests on the fitted dose curve; in most records, active means well fitted curve in the direction sought with a large enough effect; inconclusive means small, poorly fitted or top-dose-only effect, or effect the other way; inactive means no such curve, though single readings can be large or run the other way.

target: Cytochrome P450 2C19 (Homo sapiens) (UniProt P33261); assay: Cytochrome panel assay with activity outcomes; settings: recombinant CYP, pro-luciferin dealkylation, luminescence, p450-cyp2c19; series mostly up to 57.1 µM; activity, negative = inhibition: at the top concentration
Sequence (P33261 whole entry, looked up): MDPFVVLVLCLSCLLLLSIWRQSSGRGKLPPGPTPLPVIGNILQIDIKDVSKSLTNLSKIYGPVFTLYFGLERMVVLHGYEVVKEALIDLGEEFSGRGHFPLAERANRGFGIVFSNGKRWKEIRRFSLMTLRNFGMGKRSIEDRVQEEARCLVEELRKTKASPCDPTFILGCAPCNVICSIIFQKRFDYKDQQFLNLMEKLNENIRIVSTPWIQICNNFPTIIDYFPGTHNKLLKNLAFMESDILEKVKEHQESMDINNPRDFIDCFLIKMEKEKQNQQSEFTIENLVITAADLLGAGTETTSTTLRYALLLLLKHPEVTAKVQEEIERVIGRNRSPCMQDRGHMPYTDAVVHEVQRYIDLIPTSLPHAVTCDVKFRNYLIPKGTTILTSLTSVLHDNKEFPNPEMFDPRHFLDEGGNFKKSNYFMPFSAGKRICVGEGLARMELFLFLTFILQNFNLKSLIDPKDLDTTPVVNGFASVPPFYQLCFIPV
On the % scale 0 is the no-effect control and ±100 the full control effect.

| Structure (SMILES) | activity, negative = inhibition | AC50 |
| --- | --- | --- |
| N[C@@H](Cc1ccccc1)C(=O)O | 8.56% [at 11.4 µM] |  |
| COc1cc(/C=N/NC(=O)c2cccnc2)ccc1OC(=O)c1ccc2c(c1)OCO2 | -16.9% |  |
| CCN(CC)CCOC(=O)c1cc(Cl)c(N)cc1OC | 13.8% |  |
| Cn1c(=O)c2[nH]cnc2n(C)c1=O | -6.84% [at 25.6 µM] |  |
| CS(=O)(=O)N1CCC2(CCCN(c3ccncc3)C2)CC1 |  | 1260 nM (active) |
| CCOC(=O)CCCc1c[nH]c2ccccc12 |  | 5010 nM (active) |
| CC(C)=CCc1c2c(c3occ(-c4ccc(O)c(O)c4)c(=O)c3c1O)C=CC(C)(C)O2 |  | 2000 nM (active) |
| COc1cc(-c2nnc(COC(=O)c3c4c(nc5ccccc35)CCCC4)o2)cc(OC)c1OC |  | 1780 nM (active) |
| O=c1cc(N2CCC(Cc3ccccc3)CC2)[nH]c(=O)n1C1CCCCC1 |  | 3160 nM (active) |
| O=C(Nc1ccc2nc(-c3ccc(Br)o3)[nH]c2c1)c1ccco1 |  | 22400 nM (active) |
| CC(=O)N1CCC2(CCCN(c3ncccn3)C2)CC1 | -33.5% |  |
| Cc1ccc2[nH]c(=O)c(NC(N)=S)nc2c1 |  | 20000 nM (active) |
| O=C1OC(OC2CCCCC2)(c2ccccc2)c2ccccc21 (stereo unspecified) |  | 7940 nM (active) |
| CSc1nc2nc3c(c(=O)n2[nH]1)CN(Cc1ccccc1)CC3 | -6.28% |  |
| CCn1c(SCc2cccc(C)c2)nnc1-c1ccc(C)cc1 |  | 2240 nM (active) |
| CCSc1nnc2n(N)c(=O)c3ccccc3n12 | -68.5% |  |
| Cc1ccccc1C(C(=O)NCc1ccccc1)N(Cc1ccco1)C(=O)c1ccccn1 (stereo unspecified) |  | 3550 nM (active) |
| Nc1nc(SCc2ccccc2Cl)cc(C(=O)O)n1 | 35% [at 11.4 µM] |  |
| C[C@H](C[C@H](N)C(=O)O)C(=O)O | -19.8% |  |
| COc1cc(Br)cc2cc(C(=O)NCC3CCCO3)c(=O)oc12 (stereo unspecified) |  | 398 nM (active) |
| O=C(O)C[C@H](NC(=O)CP(=O)(O)O)C(=O)O.[NH-][C@@H]1CCCC[C@@H]1[NH-].[Pt] | -14.4% [at 11.4 µM] |  |

| Structure (SMILES) | activity, negative = inhibition | AC50 |
| --- | --- | --- |
| COc1ccc2cc(CCNC(=O)C3CC3)c(=O)[nH]c2c1 | 15.9% |  |
| Cc1ccc(CONC(=O)/N=C/N(C)C)cc1 |  | 4470 nM (active) |
| COC(=O)CSc1nc(C)cc(C(F)(F)F)c1C#N |  | 25100 nM (active) |
| O=C1c2cccc3cccc(c23)C(=O)N1CC1CCN(CC(O)COc2ccc3ccccc3c2)CC1 (stereo unspecified) |  | 7080 nM (active) |
| CCOC(=O)C1=C(N)n2c(s/c(=C\c3ccco3)c2=O)=C(C(=O)OCC)C1c1ccco1 (stereo unspecified) |  | 8910 nM (active) |
| COc1ccc([C@@H]2CC(=O)c3c(O)cc(O[C@H]4O[C@@H](CO[C@H]5O[C@@H](C)[C@@H](O)[C@@H](O)[C@@H]5O)[C@@H](O)[C@@H](O)[C@@H]4O)cc3O2)cc1O | 4.66% [at 25.6 µM] |  |
| CO[C@@H](C(C)C)[C@@H](C)[C@@H]1OC(=O)C[C@@H]1O | 2.42% [at 11.4 µM] |  |
| O=c1c(-c2cccs2)nc2cnc(Nc3ccccc3)nc2n1C[C@H]1CCCO1 | -17.3% |  |
| C=CCn1c(SCC(=O)N2CCc3ccccc3C2)nc2ccccc2c1=O |  | 1580 nM (active) |
| COc1ccccc1CN1CCC2(CC1)CCN(S(C)(=O)=O)CC2 | -15.7% |  |
| O=C(NCc1ccccc1)C(c1ccc(F)cc1)N(Cc1ccco1)C(=O)c1ccccn1 (stereo unspecified) |  | 4470 nM (active) |
| COc1ccccc1-c1cncnc1Nc1ccc(F)cc1 |  | 5010 nM (active) |
| Cc1nc(NC(=O)c2ccccc2)sc1-c1csc(Nc2ccc(Cl)cc2)n1 |  | 316 nM (active) |
| COc1ccc(C2=CSC(/N=C/c3ccc(F)cc3)=NN2)cc1 |  | 17800 nM (active) |
| Cc1nc2cnc(Oc3cccc(Cl)c3)nc2n(CCC#N)c1=O | -38% |  |
| NC(=O)CSc1nc2sc(-c3ccccc3)cc2c(=O)n1N |  | 15800 nM (active) |
| CN1CCN(c2nc3c(c(=O)n(C)c(=O)n3C)n2C)CC1 | -9.69% [at 11.4 µM] |  |
| CCOC(=O)N/N=C1/C[C@@H](O)[C@@H](O)[C@@H]2[C@@H]3C(=O)N(CC)C(=O)[C@H]3CC[C@@H]12 | 25.5% [at 11.4 µM] |  |
| COc1cccc([C@@H]2Oc3ccc(OC)cc3/C(=N/O[C@@H](C)c3cn([C@H]4COC[C@H]4O)nn3)[C@@H]2O)c1 | -35.4% [at 11.4 µM] |  |
| Nc1cc(=O)[nH]c(SCC(=O)Nc2ccc(S(=O)(=O)N3CCOCC3)cc2)n1 | 25.5% |  |
| O=C(c1csnn1)N1CCC2(CCCN(c3ccc(-c4ccccc4)cc3)C2)CC1 | -15.8% |  |

| Structure (SMILES) | activity, negative = inhibition | AC50 |
| --- | --- | --- |
| Cc1ccc(/C(O)=C2/C(=O)C(=O)N(CCCn3ccnc3)C2c2ccccn2)cc1 (stereo unspecified) |  | 2820 nM (active) |
| CN(C)S(=O)(=O)c1nc(Cl)c2[nH]cnc2n1 | 24.6% [at 11.4 µM] |  |
| c1ncc(-c2ccc3c(c2)OCO3)c(NCCc2cnc[nH]2)n1 |  | 39.8 nM (active) |
| COc1ccc([C@@H](Nc2ccccn2)c2cc(C(C)(C)C)cc(C(C)(C)C)c2O)cc1 |  | 2510 nM (active) |
| C[n+]1cc(-c2ccccc2)n2c1CCCCC2 | -27% |  |
| COCCCNC(=O)c1ccc2c(=O)n(CC3CCCO3)c(=S)[nH]c2c1 (stereo unspecified) | 12% |  |
| O=C(O)/C(=C\c1ccncc1)c1cccc2ccccc12 |  | 2510 nM (active) |
| CC1(C)OC(=O)NC1=O | 24.8% [at 25.6 µM] |  |
| Cc1nc(NC(=O)c2ccccc2)sc1-c1csc(Nc2cccc(F)c2)n1 |  | 562 nM (active) |
| O=S(=O)(O)CCCc1cccc2ccccc12 | 21.3% [at 11.4 µM] |  |
| O=C1CCCc2ccccc2N1Cc1cccc(Cl)c1 |  | 501 nM (active) |
| Cc1ccc(NC(=O)CCc2ccc(S(=O)(=O)NC3CCCCC3)cc2)cc1 |  | 15800 nM (active) |
| Cn1c(=O)c(CCc2ccccc2)nc2cnc(Nc3ccccc3)nc21 |  | 15800 nM (active) |
| Nc1ncc(-c2ccccc2)n1CC1CCCO1 (stereo unspecified) |  | 5620 nM (active) |
| O=C(Nc1ccc(Cl)cc1)OCCn1nnnc1C(c1ccccc1Cl)N1CCOCC1 (stereo unspecified) |  | 3980 nM (active) |
| Cc1ccccc1-n1ncc2c(SCC(=O)N3c4ccccc4CC3C)ncnc21 (stereo unspecified) |  | 7080 nM (active) |
| C=CCSc1nnc(NC(=O)COc2ccc3ccccc3c2)s1 |  | 2240 nM (active) |
| Cc1ccccc1-c1cncnc1Nc1ccccc1 |  | 3160 nM (active) |
| CN(C)CCC=C1c2ccccc2CCc2ccccc21 | -32.5% |  |
